For experiment [1], the system named is Human papillomavirus type 1a protein E7 (residues 44-93). The experiment is described as follows: HPV1a E7 fragment binders on microarrays, primary screen, biochemical, small-molecule microarray, residues 44-93, 635 nm fluorescence (AID 1108).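 Note: E7 fragment applied at 1 µg/mL in TBST for 1 h at 4 C; score combines spot fluorescence with its signal to noise ratio.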 As to conditions: small-molecule microarray binding, fluorescence 635 nm; higher = more signal.
Experiment [2] is described as follows: modulators of HCV replicon luciferase signal, primary screen, HCV replication inhibitor project, Huh7 cells, luciferase reporter (AID 1109).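 Note: huh7 hepatoma cells harbouring a luciferase neomycin HCV replicon reporter; luciferase luminescence as measure of HCV replicon replication; test concentration not given here.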 As to conditions: 48 h, higher = more signal. On the technique in general: Replicon systems follow genome replication, usually without infectious particles.
Experiment [3] has as its target Left-right determination factor 2 (Homo sapiens) (UniProt O00292). The experiment is described as follows: LEFTY2 binders on small-molecule microarrays, primary screen, biochemical, small-molecule microarray, 635 nm fluorescence scan (AID 1110). As to conditions: LEFTY2 binding, higher = more signal.
In experiment [4] the target is Calmodulin-1 (Homo sapiens) (UniProt P0DP23). Kind of experiment: CALM1 binders on microarrays, EGTA buffer, profiling panel, biochemical, small-molecule microarray, Cy5-labelled CALM1 (AID 1111).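 Note: labelled calmodulin applied in Tris saline Tween buffer holding calcium plus EGTA and DTT.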 As to conditions: Cy5-CALM1 binding fluorescence, higher = more signal.
The target is the same in experiment [5]. The experiment is described as follows: calcium-bound CALM1 binders on microarrays, profiling panel, artefact control for SMM control-protein annotation, biochemical, small-molecule microarray, Cy5-labelled CALM1, plus calcium (AID 1112).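 Note: score merges spot fluorescence with signal to noise from triplicate slides.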 As to conditions: Cy5-CALM1 binding fluorescence, higher = more signal.
The nature of experiment [6]: small-molecule microarray binders of probe aWnt5a, primary screen, biochemical, biotinylated probe, 635/667 nm fluorescence (AID 1113).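 Note: score merges 667 nm fluorescence intensity with signal-to-noise per printed feature.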 As to conditions: higher = more signal.
A short description of experiment [7]: small-molecule microarray binders of probe aShh, primary screen, biochemical, biotinylated probe, 635/667 nm fluorescence (AID 1114).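 Note: probe is biotin-labelled aShh protein from a stem cell growth factor screen; measures binding of labelled protein to compounds printed on the slide; score merges feature fluorescence at 667 nm with signal-to-noise.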 As to conditions: higher = more signal.
Experiment [8] can be described thus: small-molecule microarray binders of probe aNog, primary screen, biochemical, biotinylated probe, 635/667 nm fluorescence (AID 1115).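 Note: probe is biotinylated aNog protein used at 0.15 µg/mL for 1 h at 4 C; z-score combines 667 nm fluorescence of each spot with its signal to noise.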 As to conditions: higher = more signal.
Experiment [9] has as its target Torsin-1A-interacting protein 1 (Homo sapiens) (UniProt Q5JTV8). Kind of experiment: LAP1 binders from COS7 cell lysate, primary screen, small-molecule microarray, 635/667 nm fluorescence (AID 1116). The note with it: COS7-hLAP1 lysate binding, 635 nm fluorescence, higher = more signal.
Experiment [10] concerns the target Alpha-bungarotoxin (Bungarus multicinctus) (UniProt P60615). Kind of experiment: alpha-bungarotoxin binders on microarray, profiling panel, artefact control for SMM control protein annotation, biochemical, small-molecule microarray, Alexa647 label, 635/667 nm fluorescence (AID 1117). As to conditions: alpha-BTX-A647 binding fluorescence, higher = more signal.
The target of a further experiment is Albumin (Bos taurus) (UniProt P02769). Kind of experiment: bovine serum albumin binders on microarray, profiling panel, artefact control for SMM control protein annotation, biochemical, small-molecule microarray, Alexa647 label, 635/667 nm fluorescence (AID 1118).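 Note: score merges 667 nm emission intensity and signal-to-noise per printed compound spot.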 The note with it: BSA-A647 binding, fluorescence 635 nm, higher = more signal.
Experiment [11] in a line: small-molecule microarray binders of probe aXIP, primary screen, biochemical, NeuroSMM set, 635/667 nm fluorescence (AID 1119).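 Note: probe is the protein aXip251-270 applied at 1 µg/mL to compound-printed slides; binding of probe to printed compounds measured as 667 nm fluorescence plus signal to noise.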 The note with it: higher = more signal, called active from +8 up or from −8 down.
A short description of experiment [12]: small-molecule binders of probe aNOTCH3, primary screen, biochemical, small-molecule microarray, 635/667 nm fluorescence (AID 1120).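 Note: probe is a biotin-tagged antibody raised against NOTCH3 rather than NOTCH3 protein; score merges spot fluorescence near 667 nm with spot signal to noise.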 As to conditions: higher = more signal.
Experiment [13] is described as follows: small-molecule binders of probe aNOTCH2, primary screen, biochemical, small-molecule microarray, 635/667 nm fluorescence (AID 1121).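 Note: score merges feature fluorescence read at 667 nm with its signal to noise.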 The note with it: higher = more signal.
The target of experiment [14] is Carbonic anhydrase 2 (Homo sapiens) (UniProt P00918). Kind of experiment: CAII small-molecule binders, profiling panel, biochemical, small-molecule microarray, Alexa647-labelled CAII (AID 1122). As to conditions: CAII-A647 binding fluorescence, higher = more signal.
Experiment [15] in a line: COS7 lysate on small-molecule microarray, probe aHis, 635 nm (AID 1123).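 Note: z-score combines 667nm fluorescence intensity with signal-to-noise per printed compound spot.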 The note with it: COS7 cell lysate, fluorescence, higher = more signal.
Experiment [16] can be described thus: compound binding in COS7 lysate, probe aLAP1, primary screen, cell lysate, small-molecule microarray (AID 1124).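 Note: lysate comes from COS7 cells expressing LAP1 and is applied at 0.3 µg/mL; score merges spot fluorescence near 667 nm with signal-to-noise over triplicate slides.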 As to conditions: probe aLAP1, fluorescence, higher = more signal.
The subject of another experiment is Sam68 (KHDRBS1). Kind of experiment: Sam68 small-molecule binders, primary screen, biochemical, small-molecule microarray, 635 nm fluorescence (AID 1125).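 Note: score merges 667 nm channel intensity with signal to noise over triplicate slides.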 The note with it: small-molecule microarray binding, higher = more signal.
Experiment [17] concerns Chordin-like protein 2 (CHRDL2). The experiment is described as follows: CHRDL2 small-molecule binders, primary screen, biochemical, small-molecule microarray, 635 nm fluorescence (AID 1126).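 Note: printed compound slides probed with Chrdl2 protein at 4 µg/mL for 1 h at 4 C; score merges 667 nm emission intensity with signal to noise over three replicate slides.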 The note with it: small-molecule microarray binding, fluorescence 635 nm; higher = more signal.
Experiment [18] concerns the target Concanavalin-A (Canavalia ensiformis) (UniProt P02866). Kind of experiment: ConA small-molecule binders, primary screen, artefact control for SMM control protein annotation, biochemical, small-molecule microarray, Alexa647 label, 635 nm (AID 1127).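 Note: z combines 667 nm emission intensity with signal-to-noise across three replicate slides.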 As to conditions: ConA-A647 binding fluorescence, higher = more signal.

Composite z-score, z-score and composite Z-score data for 6 molecules are collected here from PubChem BioAssay.

Calls of active or inactive are those of the source.

Concanavalin-A (Canavalia ensiformis), sequence (P02866 whole entry, looked up): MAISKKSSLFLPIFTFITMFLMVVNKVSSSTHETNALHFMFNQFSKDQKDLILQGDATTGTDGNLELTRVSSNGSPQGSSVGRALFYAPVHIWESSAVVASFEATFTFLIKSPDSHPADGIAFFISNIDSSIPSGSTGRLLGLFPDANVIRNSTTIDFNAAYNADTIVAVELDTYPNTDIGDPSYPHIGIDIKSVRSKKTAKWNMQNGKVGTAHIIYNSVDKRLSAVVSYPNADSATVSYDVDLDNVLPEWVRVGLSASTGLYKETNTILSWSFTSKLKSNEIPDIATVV
Alpha-bungarotoxin (Bungarus multicinctus), sequence (P60615 whole entry, looked up): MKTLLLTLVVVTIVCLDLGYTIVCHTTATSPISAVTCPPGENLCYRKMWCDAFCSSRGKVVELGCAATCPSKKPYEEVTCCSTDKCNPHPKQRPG
Torsin-1A-interacting protein 1 (Homo sapiens), sequence (Q5JTV8 whole entry, looked up): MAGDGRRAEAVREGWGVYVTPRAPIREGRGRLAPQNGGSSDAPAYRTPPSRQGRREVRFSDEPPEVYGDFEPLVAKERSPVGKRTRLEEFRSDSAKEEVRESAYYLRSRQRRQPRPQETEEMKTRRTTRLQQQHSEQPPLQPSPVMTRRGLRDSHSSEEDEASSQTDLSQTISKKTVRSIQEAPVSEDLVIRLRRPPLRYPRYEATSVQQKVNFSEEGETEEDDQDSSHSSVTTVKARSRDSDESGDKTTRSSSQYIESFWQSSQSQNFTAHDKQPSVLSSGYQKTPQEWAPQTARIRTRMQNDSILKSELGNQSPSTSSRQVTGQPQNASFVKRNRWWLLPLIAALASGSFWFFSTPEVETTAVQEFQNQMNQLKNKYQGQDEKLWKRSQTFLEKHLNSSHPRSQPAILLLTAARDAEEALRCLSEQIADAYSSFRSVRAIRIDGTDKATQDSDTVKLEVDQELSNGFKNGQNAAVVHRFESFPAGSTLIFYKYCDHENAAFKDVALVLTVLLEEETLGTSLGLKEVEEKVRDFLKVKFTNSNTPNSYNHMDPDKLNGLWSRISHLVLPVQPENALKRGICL
Albumin (Bos taurus), sequence (P02769 whole entry, looked up): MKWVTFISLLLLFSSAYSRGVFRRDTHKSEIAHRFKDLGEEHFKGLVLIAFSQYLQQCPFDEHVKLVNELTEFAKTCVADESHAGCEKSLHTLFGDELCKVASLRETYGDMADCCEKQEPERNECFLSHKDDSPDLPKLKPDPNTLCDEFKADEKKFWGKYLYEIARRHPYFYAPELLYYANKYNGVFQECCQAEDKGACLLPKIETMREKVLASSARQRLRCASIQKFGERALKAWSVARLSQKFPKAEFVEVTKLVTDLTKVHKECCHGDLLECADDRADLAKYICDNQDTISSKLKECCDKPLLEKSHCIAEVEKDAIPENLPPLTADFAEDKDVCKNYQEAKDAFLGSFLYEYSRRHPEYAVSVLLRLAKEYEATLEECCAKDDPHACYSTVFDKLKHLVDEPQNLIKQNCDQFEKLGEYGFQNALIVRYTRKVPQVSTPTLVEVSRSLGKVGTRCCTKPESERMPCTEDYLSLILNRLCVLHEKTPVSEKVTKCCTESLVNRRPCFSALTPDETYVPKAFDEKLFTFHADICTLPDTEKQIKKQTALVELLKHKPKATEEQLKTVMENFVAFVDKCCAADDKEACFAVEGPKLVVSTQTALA
Left-right determination factor 2 (Homo sapiens), sequence (O00292 whole entry, looked up): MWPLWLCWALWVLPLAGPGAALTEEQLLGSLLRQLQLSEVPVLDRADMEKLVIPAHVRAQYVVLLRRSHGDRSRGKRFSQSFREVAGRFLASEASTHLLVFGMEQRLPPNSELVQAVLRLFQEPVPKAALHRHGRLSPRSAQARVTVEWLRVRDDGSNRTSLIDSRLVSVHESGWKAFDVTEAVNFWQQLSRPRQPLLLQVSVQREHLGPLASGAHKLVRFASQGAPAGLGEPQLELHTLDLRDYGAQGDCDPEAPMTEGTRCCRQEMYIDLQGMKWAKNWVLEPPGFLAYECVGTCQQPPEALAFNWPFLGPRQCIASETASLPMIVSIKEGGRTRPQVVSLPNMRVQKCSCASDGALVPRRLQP

On to `COCCOC(=O)N1C(=O)[C@@]2(c3cc(C#CC4=CCCCC4)ccc31)[C@H](c1ccc(OCCO)cc1)N1[C@H](c3ccccc3)[C@H](c3ccccc3)OC(=O)[C@H]1[C@@H]2C(=O)Nc1nc2ccccc2s1`, for which the composite z-score in [1] is 1.23; in experiment [3], 0.172; in experiment [4] it was 1.57; in experiment [5], -0.386; in experiment [6], -0.001; in experiment [7], 0.275. For the same molecule, the composite z-score in experiment [8] is -0.45; in experiment [9], 0.993; in [10], 0.656; with Albumin (Bos taurus), 0.539; in experiment [12], 0.151; in experiment [13], -0.0483. Also, the composite z-score in [14] stood at 0.154; in experiment [15], 0.999; in experiment [16], 0.664; in the experiment on Sam68 (KHDRBS1) it was 1.31; in experiment [17], 1.29; in experiment [18], 1.09. Moreover, the z-score in [2] is -1.87. Besides, in experiment [11], the composite Z-score is 0.657 (inactive).
As for `COC(=O)[C@@]1(Cc2ccc(OC)cc2)[C@H]2c3cc(C(=O)N4CCCC4)n(C[C@H](O)CO)c3C[C@H]2CN1C(=O)c1ccccc1`, the composite z-score in experiment [1] was 0.464; in experiment [3] it was -0.416; in experiment [4] it was 1.14; in [5], 0.91; in experiment [6] it was -0.252; in experiment [7], 1.17. For the same molecule, the composite z-score amounted to 1.59 in experiment [8]; 0.707 in experiment [9]; 0.113 in experiment [10]; 0.947 with Albumin (Bos taurus); 0.0824 in experiment [12]; 0.0817 in [13]. Moreover, the composite z-score was 0.869 in experiment [14]; 1.62 in experiment [15]; 0.226 in [16]; -0.0743 in the experiment with Sam68 (KHDRBS1); -0.229 in experiment [17]; 0.556 in experiment [18]. The z-score in experiment [2] was -0.439. In experiment [11], the composite Z-score was 0.509 (inactive).
As to `COC(=O)c1c2oc(c1C(=O)OC)C(=O)N[C@H](Cc1ccccc1)Cn1nncc1C1(CCCCC1)NC(=O)N[C@H](CO)CC2`, the composite z-score in experiment [1] is 0.613; in experiment [3], 0.0801; in experiment [4], -0.16; in [5], -0.661; in [6], -0.0179; in [7], -0.138. Moreover, the composite z-score in experiment [8] was -0.308; in experiment [9], -0.208; in experiment [10], -0.181; with Albumin (Bos taurus), -0.399; in experiment [12], -0.143; in [13], -0.192. In addition, the composite z-score in experiment [14] is 0.163; in experiment [15], 0.388; in experiment [16], -0.0073; in the experiment on Sam68 (KHDRBS1), 0.702; in [17], 0.419; in [18], 0.0053. In experiment [2], the z-score was -0.398. For the same molecule, the composite Z-score in experiment [11] is 0.699 (inactive).
For `C=C[C@H](C)[C@H](OC(=O)Nc1ccc(OC)cc1)c1ccc(O)c2ccccc12`, the composite z-score is -0.942 in experiment [1]; -0.654 in [3]; -1.38 in experiment [4]; -0.881 in [5]; -0.129 in [6]; -0.0709 in [7]. The composite z-score in experiment [8] was -0.0691; in [9], 0.041; in experiment [10], -0.596; with Albumin (Bos taurus) it was 0.171; in [12], -0.185; in experiment [13], -0.193. For the same molecule, the composite z-score in experiment [14] is 0.696; in experiment [15], 0.702; in experiment [16] it was 0.513; in the experiment on Sam68 (KHDRBS1) it was -0.07; in [17], 0.396; in [18] it was -0.503. Besides, in experiment [2], the z-score is -3.3. For the same molecule, the composite Z-score in experiment [11] was 0.741 (inactive).
For the molecule `O=C(CS)NCCCCCCNC(=O)[C@H]1C[C@H]2C(=O)N3CCC[C@H]3C(=O)N2[C@H]1c1ccc(O)cc1`, the composite z-score in experiment [1] is -0.185; in experiment [3], -0.0156; in experiment [4], 0.511; in experiment [5], 0.425; in experiment [6] it was -0.0236; in experiment [7], -0.0011. The composite z-score was 0.202 in experiment [8]; 1.68 in experiment [9]; 0.927 in [10]; 0.11 in the experiment with Albumin (Bos taurus); 0.298 in [12]; -0.147 in experiment [13]. Also, the composite z-score in experiment [14] was 0.389; in [15], -0.125; in [16], -0.0269; in the experiment with Sam68 (KHDRBS1), 0.557; in experiment [17] it was 0.257; in [18], 0.853. For the same molecule, the z-score in experiment [2] was -0.32. Further, in experiment [11], the composite Z-score is 0.131 (inactive).
In the case of `C[N+](C)(C)CCCC[C@@H]1NC(=O)[C@@H]2C[C@H](C(=O)NCCCCCCNC(=O)CS)[C@H](c3cccc(OCCO)c3)N2C1=O`, the composite z-score in experiment [1] is -0.568; in experiment [3] it was 0.382; in experiment [4], -0.485; in experiment [5] it was -0.467; in experiment [6] it was -0.233; in experiment [7], -0.0553. Besides, the composite z-score is -0.331 in experiment [8]; 0.567 in experiment [9]; 2.15 in [10]; -0.658 with Albumin (Bos taurus); -0.0984 in [12]; -0.174 in [13]. Moreover, the composite z-score in experiment [14] is 0.332; in [15], 1.04; in [16], 0.264; with Sam68 (KHDRBS1), 0.129; in [17], 0.393; in experiment [18], -0.258. Further, the z-score in experiment [2] is -0.154. In experiment [11], the composite Z-score was 0.802 (inactive).
